{"source": "PubChem BioAssay (NCATS)", "key": {"[1]": {"test": "Counterscreen for APE1 Inhibitors: Fluorescent Dye Displacement Validation Assay (AID 1707);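 further: plate controls were ThO with dsDNA and no compound for no effect and ThO without dsDNA for full effect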", "procedure,_shortened": "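Thiazole Orange displacement from dsDNA: 250 nM ThO with 50 nM TAMRA-labelled abasic-site (tetrahydrofuran) duplex in 50 mM Tris-HCl pH7.5, 50mM NaCl, 2 mM MgCl2, 0.01% Tween-20. Loss of endpoint fluorescence (ex 480 nm, em 540 nm) flags DNA binders.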"}, "[2]": {"test": "qHTS for differential inhibitors of proliferation of Plasmodium falciparum line 7G8 (AID 1815);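 further: potency means the concentration at half of the fitted maximal effect; parasite growth measured after three days of incubation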"}, "[3]": {"test": "qHTS for differential inhibitors of proliferation of Plasmodium falciparum line GB4 (AID 1816);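 further: potency means the concentration at half of the fitted maximal effect; parasite growth measured after 72 h incubation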", "conditions": "Potency: Plasmodium falciparum GB4 proliferation inhibition"}, "[4]": {"test": "qHTS for differential inhibitors of proliferation of Plasmodium falciparum line W2 (AID 1883);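 further: potency means the concentration at half of the fitted maximal effect; parasites grown with compound for 72 h before lysis and staining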", "conditions": "Potency: Plasmodium falciparum W2 proliferation inhibition"}, "[5]": {"target": "Ferritin light chain (Equus caballus) (UniProt P02791)", "sequence (P02791 2-175 limits assumed)": "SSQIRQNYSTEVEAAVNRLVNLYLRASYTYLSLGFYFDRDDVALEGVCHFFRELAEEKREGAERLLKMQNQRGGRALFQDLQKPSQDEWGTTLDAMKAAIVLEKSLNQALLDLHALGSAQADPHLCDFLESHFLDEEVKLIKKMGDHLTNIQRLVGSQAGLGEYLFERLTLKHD", "test": "qHTS Validation Assay for Identification of Novel General Anesthetics (AID 2323); further: on the % scale 0 is the no-effect control and ±100 the full control effect", "procedure,_shortened": "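Normalized fluorescence response, scaled between free 1-AMA and 1-AMA/apoferritin complex, fitted to a four-parameter Hill equation for concentration-effect values. Binding mix: 10 uM horse-spleen apoferritin, 50% saturated 1-AMA in PBS; read 380/535 nm after 10 min.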"}, "[6]": {"target": "ATP-dependent DNA helicase Q1 (Homo sapiens) (UniProt P46063)", "sequence (P46063 whole entry, looked up)": "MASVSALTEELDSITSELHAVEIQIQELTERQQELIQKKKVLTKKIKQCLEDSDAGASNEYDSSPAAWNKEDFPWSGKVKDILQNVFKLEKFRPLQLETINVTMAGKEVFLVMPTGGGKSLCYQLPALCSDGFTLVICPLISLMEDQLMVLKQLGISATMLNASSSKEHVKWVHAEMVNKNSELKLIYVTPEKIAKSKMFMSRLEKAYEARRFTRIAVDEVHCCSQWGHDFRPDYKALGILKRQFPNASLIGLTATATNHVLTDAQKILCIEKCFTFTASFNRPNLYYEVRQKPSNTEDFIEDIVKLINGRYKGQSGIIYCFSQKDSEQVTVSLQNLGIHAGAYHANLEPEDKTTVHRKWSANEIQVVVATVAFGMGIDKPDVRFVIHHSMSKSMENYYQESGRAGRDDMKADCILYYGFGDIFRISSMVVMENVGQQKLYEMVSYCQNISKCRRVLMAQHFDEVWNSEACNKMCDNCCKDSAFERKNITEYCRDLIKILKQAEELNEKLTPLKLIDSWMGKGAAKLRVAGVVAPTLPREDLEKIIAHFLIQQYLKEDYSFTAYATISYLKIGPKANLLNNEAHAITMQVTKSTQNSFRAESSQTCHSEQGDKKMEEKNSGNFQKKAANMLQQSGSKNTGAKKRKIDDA", "test": "qHTS Validation Assay for Inhibitors of RecQ-Like Dna Helicase 1 (RECQ1) (AID 2353);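 further: plate controls were DMSO vehicle for no effect and enzyme-free control for full effect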", "procedure,_shortened": "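50 nM RECQ1T1 preincubated 15 min with compound in Tris pH 8.0 buffer with MgCl2, DTT, Tween-20 and 2.5 ug/ml poly(dI-dC); started with 200 nM TAMRA/BHQ-2 forked duplex and 2 mM ATP. Unwinding read as fluorescence (525/598 nm), two reads 2 h apart.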"}, "[7]": {"test": "Quantitative high throughput screen for delayed death inhibitors of the malarial parasite plastid, 48 hour incubation (AID 488752); further: on the % scale 0 is the no-effect control and ±100 the full control effect; nearly all actives have a fitted effect of over 65% in size", "procedure,_shortened": "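Readout is firefly luciferase luminescence from a reporter integrated into the parasite genome, with lower signal taken as inhibited growth. Infected red cells (0.1% parasitemia, 2% hematocrit final) are cultured with compound for one 48 h cycle at 37 C.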"}, "[8]": {"target": "M-phase phosphoprotein 8 (Homo sapiens) (UniProt Q99549)", "sequence (Q99549 whole entry, looked up)": "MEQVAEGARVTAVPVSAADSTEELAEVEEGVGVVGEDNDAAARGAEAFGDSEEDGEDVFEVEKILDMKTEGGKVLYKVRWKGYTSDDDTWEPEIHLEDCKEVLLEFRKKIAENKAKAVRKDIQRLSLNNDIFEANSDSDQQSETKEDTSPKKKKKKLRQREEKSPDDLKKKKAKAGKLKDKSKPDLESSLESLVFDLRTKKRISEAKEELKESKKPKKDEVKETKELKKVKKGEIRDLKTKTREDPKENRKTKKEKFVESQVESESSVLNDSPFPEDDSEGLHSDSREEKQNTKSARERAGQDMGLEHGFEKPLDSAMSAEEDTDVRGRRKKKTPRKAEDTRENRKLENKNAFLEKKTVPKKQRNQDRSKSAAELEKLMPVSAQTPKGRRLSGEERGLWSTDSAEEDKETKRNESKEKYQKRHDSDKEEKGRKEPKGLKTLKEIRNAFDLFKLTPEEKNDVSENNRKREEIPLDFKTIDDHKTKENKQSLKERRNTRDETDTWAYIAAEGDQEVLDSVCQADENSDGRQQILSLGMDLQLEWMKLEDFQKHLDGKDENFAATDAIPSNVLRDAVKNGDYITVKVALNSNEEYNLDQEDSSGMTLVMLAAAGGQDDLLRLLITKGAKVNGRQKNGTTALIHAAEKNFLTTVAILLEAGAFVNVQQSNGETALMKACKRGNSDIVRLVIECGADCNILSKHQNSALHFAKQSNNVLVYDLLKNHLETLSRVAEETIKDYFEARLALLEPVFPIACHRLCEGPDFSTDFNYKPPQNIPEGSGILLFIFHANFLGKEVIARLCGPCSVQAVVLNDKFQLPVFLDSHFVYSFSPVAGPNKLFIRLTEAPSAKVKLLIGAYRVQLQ", "test": "qHTS Validation Assay for Inhibitors for MPP8 Chromodomain Interactions with Methylated Histone Tails (AID 488949);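 further: AlphaScreen signal from MPP8 chromodomain bound to biotinylated H3K9me3 peptide; top concentration of the series differs between compounds; on the % scale 0 is the no-effect control and ±100 the full control effect; nearly all actives have a fitted effect of over 55% in size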", "procedure,_shortened": "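Chemiluminescent proximity assay: histidine-tag capture via nickel acceptor beads, biotin peptide via streptavidin donor beads. Protein and peptide each at 50 nM, pH 7.4, with 30 min incubations at room temperature for complex formation, compound exposure and bead binding.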"}, "[9]": {"target": "Transient receptor potential cation channel subfamily V member 1 (Homo sapiens) (UniProt Q8NER1)", "sequence (Q8NER1 whole entry, looked up)": "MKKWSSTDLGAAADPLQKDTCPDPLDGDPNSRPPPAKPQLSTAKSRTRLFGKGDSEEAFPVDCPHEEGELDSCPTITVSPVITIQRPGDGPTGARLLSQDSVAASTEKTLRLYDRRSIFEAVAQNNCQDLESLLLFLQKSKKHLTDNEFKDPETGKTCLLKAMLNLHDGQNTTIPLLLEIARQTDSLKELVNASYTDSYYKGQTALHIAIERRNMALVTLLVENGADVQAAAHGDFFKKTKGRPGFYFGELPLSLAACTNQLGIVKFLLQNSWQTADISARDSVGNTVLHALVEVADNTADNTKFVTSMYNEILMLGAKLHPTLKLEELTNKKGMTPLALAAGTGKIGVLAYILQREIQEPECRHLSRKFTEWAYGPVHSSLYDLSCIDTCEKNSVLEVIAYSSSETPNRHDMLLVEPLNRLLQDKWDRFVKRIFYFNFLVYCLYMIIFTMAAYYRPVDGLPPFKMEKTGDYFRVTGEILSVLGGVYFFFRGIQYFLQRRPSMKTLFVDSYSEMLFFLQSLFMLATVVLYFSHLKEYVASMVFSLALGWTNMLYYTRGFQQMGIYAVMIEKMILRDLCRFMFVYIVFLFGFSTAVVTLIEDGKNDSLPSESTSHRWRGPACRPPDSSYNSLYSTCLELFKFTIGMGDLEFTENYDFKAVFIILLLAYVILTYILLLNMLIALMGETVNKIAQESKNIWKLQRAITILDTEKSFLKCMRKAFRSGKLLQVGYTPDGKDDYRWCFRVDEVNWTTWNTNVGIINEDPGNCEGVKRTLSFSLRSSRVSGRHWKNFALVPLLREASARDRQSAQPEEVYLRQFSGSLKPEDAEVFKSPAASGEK", "test": "HTS Assay for Compounds that Act as Enhancers of the Vanilloid Receptor 1 (AID 488979); further: 0% is about no effect", "procedure,_shortened": "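Calcium influx kinetics via Fluo-8 (480/520 nm) in TRPV1-expressing cells, 2000/well cultured overnight at 35.5C. Compound-alone read 3 min (agonist phase), followed by EC20 capsaicin challenge for 2 min (enhancer phase).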"}, "[10]": {"target": "Thyrotropin receptor (Homo sapiens) (UniProt P16473)", "sequence (P16473 whole entry, looked up)": "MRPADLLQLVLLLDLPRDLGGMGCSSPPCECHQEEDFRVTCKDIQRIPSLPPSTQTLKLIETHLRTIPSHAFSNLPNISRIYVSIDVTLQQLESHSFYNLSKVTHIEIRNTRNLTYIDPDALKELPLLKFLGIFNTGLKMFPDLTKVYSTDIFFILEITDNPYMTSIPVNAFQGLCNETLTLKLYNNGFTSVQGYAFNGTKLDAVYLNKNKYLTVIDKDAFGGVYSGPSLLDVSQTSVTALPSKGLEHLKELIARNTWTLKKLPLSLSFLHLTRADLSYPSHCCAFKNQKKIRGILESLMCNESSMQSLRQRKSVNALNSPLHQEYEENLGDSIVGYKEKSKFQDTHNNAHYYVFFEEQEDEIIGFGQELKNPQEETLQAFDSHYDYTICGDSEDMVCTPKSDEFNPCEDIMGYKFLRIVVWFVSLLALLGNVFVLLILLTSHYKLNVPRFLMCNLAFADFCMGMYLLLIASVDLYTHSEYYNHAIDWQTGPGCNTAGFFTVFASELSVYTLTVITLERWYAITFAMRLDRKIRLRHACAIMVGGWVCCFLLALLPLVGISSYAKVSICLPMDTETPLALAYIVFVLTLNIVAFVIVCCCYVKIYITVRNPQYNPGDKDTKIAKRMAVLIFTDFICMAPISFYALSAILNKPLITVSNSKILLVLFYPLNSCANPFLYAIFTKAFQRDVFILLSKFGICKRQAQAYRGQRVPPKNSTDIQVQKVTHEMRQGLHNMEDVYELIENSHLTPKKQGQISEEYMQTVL", "test": "qHTS Assay for Antagonists of the Thyroid Stimulating Hormone Receptor (AID 488980); further: 0% is about no effect", "procedure,_shortened": "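Inhibition of TSH-stimulated cAMP accumulation was quantified by homogeneous time-resolved FRET in TSHR-transfected HEK293 cells. Agonist: TSH, 4 nM final (EC80).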"}, "[11]": {"target": "Thyrotropin-releasing hormone receptor (Homo sapiens) (UniProt P34981)", "sequence (P34981 whole entry, looked up)": "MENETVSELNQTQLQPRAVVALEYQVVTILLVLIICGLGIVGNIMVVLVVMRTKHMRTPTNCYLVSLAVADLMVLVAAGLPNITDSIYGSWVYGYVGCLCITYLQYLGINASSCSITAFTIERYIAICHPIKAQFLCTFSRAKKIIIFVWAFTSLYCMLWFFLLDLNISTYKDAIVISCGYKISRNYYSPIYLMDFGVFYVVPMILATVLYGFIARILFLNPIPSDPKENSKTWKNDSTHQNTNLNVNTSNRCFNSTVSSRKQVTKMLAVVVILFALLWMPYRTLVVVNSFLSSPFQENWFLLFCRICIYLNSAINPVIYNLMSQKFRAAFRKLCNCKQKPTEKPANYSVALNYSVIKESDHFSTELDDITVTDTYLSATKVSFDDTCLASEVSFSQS", "test": "qHTS for Small Molecule Agonists and Allosteric Enhancers of Human TRH Receptor: Validation Screen for Agonists (AID 493127;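 active means calcium activation more than 3 SD above the typical response in the agonist read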;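 further: intracellular calcium rise by fluo-8 fluorescence before TRH EC20 addition; 0% is about no effect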)", "conditions": "TRH receptor agonist cell assay; at 2 µM; stronger effect = higher value", "procedure,_shortened": "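Cells 2000/well, 10% FCS, 18 h 33.5C/5% CO2 → fluo-8 Ca dye, RT 30 min–1.5 h → FDSS baseline 10 × 1 s → compound added → 230 cycles (1 s/cycle) agonist mode. TRH controls.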"}, "[12]": {"target": "Galactokinase (Homo sapiens) (UniProt P51570)", "sequence (P51570 whole entry, looked up)": "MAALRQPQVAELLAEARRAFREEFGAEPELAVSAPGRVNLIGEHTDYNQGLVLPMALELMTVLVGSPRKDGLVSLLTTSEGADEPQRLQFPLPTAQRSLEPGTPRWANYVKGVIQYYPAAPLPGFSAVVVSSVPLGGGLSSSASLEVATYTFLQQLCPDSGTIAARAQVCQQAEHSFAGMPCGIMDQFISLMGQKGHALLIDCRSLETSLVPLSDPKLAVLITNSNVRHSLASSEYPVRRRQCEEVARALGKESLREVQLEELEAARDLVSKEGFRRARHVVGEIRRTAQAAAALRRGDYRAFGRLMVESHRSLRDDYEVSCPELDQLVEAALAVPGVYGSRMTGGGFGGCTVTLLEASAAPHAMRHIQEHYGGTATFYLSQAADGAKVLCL", "test": "qHTS Validation Assay for Inhibitors of Human Galactokinase (GALK) (AID 493189); further: 0% is about no effect", "procedure,_shortened": "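Enzyme activity is inferred from ATP consumption: human GALK phosphorylates galactose (100 uM) using 35 uM ATP for 1 h at room temperature, and luciferase-based Kinase-Glo Plus reports unconsumed ATP.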"}, "[13]": {"test": "Validation screen for small molecules that induce DNA re-replication in SW480 colon adenocarcinoma cells (AID 504364); further: 0% is about no effect", "procedure,_shortened": "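250 cells/well; compound pinned in; 48 hr, 37 C, 5% CO2; Hoechst added, 40 min; nuclear fluorescence imaged, 405 ex / 500-530 em; re-replication scored as increase in high-intensity nuclei.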"}, "[14]": {"target": "Catechol O-methyltransferase (Homo sapiens) (UniProt P21964)", "sequence (P21964 whole entry, looked up)": "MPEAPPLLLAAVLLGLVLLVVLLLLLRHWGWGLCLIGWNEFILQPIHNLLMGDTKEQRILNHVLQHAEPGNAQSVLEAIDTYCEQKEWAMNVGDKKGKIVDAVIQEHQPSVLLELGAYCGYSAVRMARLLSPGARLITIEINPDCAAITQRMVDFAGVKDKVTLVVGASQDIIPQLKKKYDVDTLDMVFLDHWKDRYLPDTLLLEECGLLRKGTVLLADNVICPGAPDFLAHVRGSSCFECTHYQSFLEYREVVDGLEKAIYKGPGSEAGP", "test": "Confirmatory Screen for Target Class Profiling of Small Molecule Inhibitors of Methyltransferases (AID 1745852; calls by dose curve)", "conditions": "MTase-Glo luminescence, SAH detection, recombinant enzyme; measured here: COMT max response; stronger effect = lower value"}, "[15]": {"target": "Guanidinoacetate N-methyltransferase (Homo sapiens) (UniProt Q14353)", "test": "Confirmatory Screen for Target Class Profiling of Small Molecule Inhibitors of Methyltransferases (AID 1745852); further: potency means the concentration at half of the fitted maximal effect; on activity change, negative = inhibition: on the % scale 0 is the no-effect control and ±100 the full control effect", "conditions": "activity change, negative = inhibition: at 57.3 µM (top of the series) unless noted"}, "[16]": {"target": "Nicotinamide N-methyltransferase (Homo sapiens) (UniProt P40261)", "sequence (P40261 whole entry, looked up)": "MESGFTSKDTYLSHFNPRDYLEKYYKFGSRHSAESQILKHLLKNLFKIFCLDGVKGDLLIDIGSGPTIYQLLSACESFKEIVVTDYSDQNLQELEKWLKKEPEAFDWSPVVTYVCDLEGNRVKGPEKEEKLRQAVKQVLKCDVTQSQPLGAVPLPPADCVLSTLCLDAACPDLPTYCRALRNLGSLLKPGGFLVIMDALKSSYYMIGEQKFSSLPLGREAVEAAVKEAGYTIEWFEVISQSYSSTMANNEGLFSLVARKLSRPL", "test": "Confirmatory Screen for Target Class Profiling of Small Molecule Inhibitors of Methyltransferases (AID 1745852)", "conditions": "MTase-Glo luminescence, SAH detection, recombinant enzyme; measured here: NNMT max response; stronger effect = lower value"}, "[17]": {"target": "Phenylethanolamine N-methyltransferase (Homo sapiens) (UniProt P11086)", "sequence (P11086 whole entry, looked up)": "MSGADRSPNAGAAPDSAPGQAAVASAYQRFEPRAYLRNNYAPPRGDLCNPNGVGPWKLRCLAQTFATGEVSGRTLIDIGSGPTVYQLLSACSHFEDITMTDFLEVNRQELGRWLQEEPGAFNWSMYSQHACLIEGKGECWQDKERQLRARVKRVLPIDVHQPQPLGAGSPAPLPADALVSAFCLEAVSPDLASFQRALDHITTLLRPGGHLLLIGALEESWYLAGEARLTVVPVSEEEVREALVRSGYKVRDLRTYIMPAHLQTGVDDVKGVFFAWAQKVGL", "test": "Confirmatory Screen for Target Class Profiling of Small Molecule Inhibitors of Methyltransferases (AID 1745852)", "conditions": "MTase-Glo luminescence, SAH detection, recombinant enzyme; measured here: PNMT max response; stronger effect = lower value"}}, "note": "Records with an inconclusive call do not appear. Activity calls are given as the source filed them. Unless noted, the call rests on the fitted dose curve; in most records, active means well fitted curve in the direction sought with a large enough effect; inconclusive means small, poorly fitted or top-dose-only effect, or another doubt; inactive means no such curve, though single readings can be large; an effect the other way counts as inactive or inconclusive.", "data": [{"smiles": "CC(=O)SC1CC2=CC(=O)CC[C@]2(C)C2CC[C@@]3(C)[C@@H](CC[C@@]34CCC(=O)O4)C12", "note": "(some centres not stated)", "values": [{"measurement": "outcome", "setting": "[1]", "result": "inactive"}, {"measurement": "Potency", "setting": "[2]", "result": "11.2 µM (active)"}, {"measurement": "Potency", "setting": "[3]", "result": "7.94 µM (active)"}, {"measurement": "Potency", "setting": "[4]", "result": "7.08 µM (active)"}, {"measurement": "outcome", "setting": "[5]", "result": "inactive"}, {"measurement": "outcome", "setting": "[6]", "result": "inactive"}, {"measurement": "Potency", "setting": "[7]", "result": "inactive"}, {"measurement": "Potency", "setting": "[8]", "result": "inactive"}, {"measurement": "outcome", "setting": "[9]", "result": "inactive"}, {"measurement": "outcome", "setting": "[10]", "result": "inactive"}, {"measurement": "activation", "setting": "[11]", "result": "1.19% (inactive)"}, {"measurement": "outcome", "setting": "[12]", "result": "inactive"}, {"measurement": "Potency", "setting": "[13]", "result": "inactive"}]}, {"smiles": "O=C(CCc1nnc2n(Cc3ccccc3Cl)c(=O)c3ccccc3n12)NCCc1c[nH]c2ccccc12", "values": [{"measurement": "activity", "setting": "[14]", "result": 4.12, "unit": "%"}, {"measurement": "activity change, negative = inhibition", "setting": "[15]", "result": 0, "unit": "%"}, {"measurement": "activity", "setting": "[16]", "result": -2.9, "unit": "%"}, {"measurement": "activity", "setting": "[17]", "result": -5.42, "unit": "%"}]}, {"smiles": "O=C(O)c1ccc(Nc2nc3ccccc3n3cnnc23)cc1", "values": [{"measurement": "activity", "setting": "[14]", "result": -82.3, "unit": "%"}, {"measurement": "Potency", "setting": "[15]", "result": "19.3 µM (active)"}, {"measurement": "activity", "setting": "[16]", "result": -79.6, "unit": "%"}, {"measurement": "activity", "setting": "[17]", "result": -46, "unit": "%"}]}, {"smiles": "COc1ccc(CCNc2nc3c(-c4cccc(F)c4)nnn3c3ccccc23)cc1OC", "values": [{"measurement": "activity", "setting": "[14]", "result": -7.47, "unit": "%"}, {"measurement": "activity change, negative = inhibition", "setting": "[15]", "result": -8.63, "unit": "%"}, {"measurement": "activity", "setting": "[16]", "result": -5.65, "unit": "%"}, {"measurement": "activity", "setting": "[17]", "result": -3.23, "unit": "%"}]}, {"smiles": "O=C(c1ccc(Cl)cc1)N1CC2(CCN(CC3CC3)CC2)Cc2ccccc21", "values": [{"measurement": "activity", "setting": "[14]", "result": -9.09, "unit": "%"}, {"measurement": "activity change, negative = inhibition", "setting": "[15]", "result": -2.34, "unit": "%"}, {"measurement": "activity", "setting": "[16]", "result": -9.37, "unit": "%"}, {"measurement": "activity", "setting": "[17]", "result": -4.04, "unit": "%"}]}, {"smiles": "COc1ccc(CN2C[C@@H](CO)[C@H](c3ccncc3)C2)c(OC)c1", "values": [{"measurement": "activity", "setting": "[14]", "result": 7.35, "unit": "%"}, {"measurement": "activity change, negative = inhibition", "setting": "[15]", "result": 7.27, "unit": "%"}, {"measurement": "activity", "setting": "[16]", "result": -21.3, "unit": "%"}, {"measurement": "activity", "setting": "[17]", "result": 8.2, "unit": "%"}]}, {"smiles": "CCNc1nc2c(s1)C(c1cccc(F)c1)CC(=O)N2", "note": "(configuration not stated)", "values": [{"measurement": "activity", "setting": "[14]", "result": -12.6, "unit": "%"}, {"measurement": "Potency", "setting": "[15]", "result": "42.9 µM (active)"}, {"measurement": "activity", "setting": "[16]", "result": -25, "unit": "%"}, {"measurement": "activity", "setting": "[17]", "result": -19.2, "unit": "%"}]}]}
